ugtP null kill: compounds lethal to S. aureus RN4220 ugtP deletion mutant; AID 1259309; growth inhibition, % (test concentration not listed); 0.54% of 330,000 active; OD600 growth, 16 h; in the data active means growth inhibition above about 68%
PrP UTR inh: suppresses PrP 5' UTR mRNA reporter expression | cell-based PrP 5' UTR mRNA reporter, plate reader | inhibition, % (no concentration beside the values) | 0.35% of 340,000 active; in the data active means inhibition above about 52%
Yp Topo-I inh: blocks Yersinia pestis topoisomerase I activity | Y. pestis Topo-I cleavage product accumulation, plate reader | activity, % at 10 µM | 0.064% of 360,000 active | AID 504884; in the data active means activity above about 50%, passing the limit was not always enough
BJeLR lethal: BJeLR cell viability loss. 0.17% of 300,000 active. BJeLR (HRASV12) viability, CellTiter-Glo ATP luminescence, 48 h. inhibition, % (no concentration beside the values); in the data active means inhibition above about 50%
RN4220 kill: kills Staphylococcus aureus RN4220; inhibition, % (no concentration beside the values); S. aureus RN4220 growth, OD600, 16 h; 0.33% of 330,000 active; in the data active means inhibition above about 85%
PfHsp40 rescue: compounds rescuing yeast from Plasmodium falciparum HSP40 toxicity | S. cerevisiae expressing PfHsp40, growth rescue, ATP luminescence | growth rescue, % at 12.5 µM | 0.68% of 340,000 active; in the data active means growth rescue above about 28%, passing the limit was not always enough;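 further: yeast W303a lacking pdr1 and pdr3 grown in galactose medium; growth measured after three days at 30 °C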
Hits are given with their value; n = inactive; x = no result shown; + = active, no number. Rows were chosen to be rich in hits. Some 1.4% of all compounds tested hit in one or more screens of this group.

SMILES	ugtP null kill	PrP UTR inh	Yp Topo-I inh	BJeLR lethal	RN4220 kill	PfHsp40 rescue
O=[N+]([O-])c1c(Nc2ccccc2O)cc(Cl)c2nonc12	n	n	n	n	98	n
CCN1/C(=C/c2cc[n+](C)cc2)C=Cc2cc(C)ccc21	100	n	n	x	n	n
Cc1ccccc1N=Nc1ccc(O)c2ncccc12	n	n	n	66	n	n
CCOc1ccc2oc(C(=O)OCC(=O)N(CC(C)C)c3c(N)n(Cc4ccccc4)c(=O)[nH]c3=O)c(C)c2c1	n	n	n	x	n	n
CN1CCN(c2ccc([N+](=O)[O-])cc2C(=O)N2CCOCC2)CC1	n	n	n	n	n	n
CC1(C)CC(=O)C2=C(C1)c1c(ccc3ccccc13)NC2c1cc([N+](=O)[O-])cc([N+](=O)[O-])c1O (stereo not drawn)	90	n	n	n	95	n
CCOC1OC(C(=O)N2CCN(C)CC2)=CC(C)C1CCCO (stereo not drawn)	n	x	x	x	n	x
CCN(CC)S(=O)(=O)c1ccc(C(=O)Oc2coc(CSc3nc(C)cc(C)n3)cc2=O)cc1	n	n	n	n	n	71.9
CCOc1cc(CNCc2ccncc2)cc(Br)c1OCc1ccc(F)cc1	93.6	n	n	n	n	n
O=C(Nc1ccccc1)C1=CC(c2ccc(C(F)(F)F)cc2)CC(OCc2ccc(CO)cc2)O1 (stereo not drawn)	n	x	x	x	n	x
c1ccc(-c2ccc(C(c3ccccc3)n3ccnc3)cc2)cc1 (stereo not drawn)	n	n	n	n	n	176
COc1ccc(CN(C)C(=O)c2ccc(NS(=O)(=O)c3ccc(F)cc3)cc2)c(OC)c1	90	n	n	n	n	n
O=c1c2ccccc2nc(COc2ccccc2)n1N=Cc1ccc(O)c(O)c1	n	x	x	x	n	x
COc1cc(C=CC(=O)N2CCCN(C(=O)C=Cc3cc(OC)c(OC)c(OC)c3)CC2)cc(OC)c1OC	n	x	x	x	n	x
CNc1cc(CSC)nc(SCc2ccc(Cl)cc2Cl)n1	n	n	n	n	n	307.9
O=C(C1=CC(c2csc3ccccc23)CC(OCc2ccc(CO)cc2)O1)N1CCN(Cc2ccccc2)CC1 (stereo not drawn)	n	x	x	x	n	x
Cc1ccccc1Nc1nc(-c2sc(NC(=O)c3ccc([N+](=O)[O-])cc3)nc2C)cs1	x	x	x	n	x	x
CCC(Cc1c(I)cc(I)c(N)c1I)C(=O)O (stereo not drawn)	n	n	n	x	n	186.8
COC(=O)c1ccc(-c2noc(CN3CCCC(CNC(C)=O)C3)n2)cc1 (stereo not drawn)	n	58.4	n	n	n	n
CC(O)CNc1ncnc2nc[nH]c12 (stereo not drawn)	n	n	n	n	n	n
CCc1ccc(C(=O)/C=C/c2ccc([N+](=O)[O-])o2)cc1	n	n	n	58.7	n	119.8
Fc1ccc(C[n+]2c(-c3ccccc3)cc(-c3ccccc3)cc2-c2ccccc2)cc1	x	x	x	n	x	x
N#CC(c1cccc(Cl)c1)c1ccc2c(C(F)(F)F)cc(C(F)(F)F)nc2n1 (stereo not drawn)	96.8	n	n	76.0	96.6	n
C#CCOCCOCCOCCNc1nc(N2CCN(C(=O)C(Cc3cc4ccccc4[nH]3)n3cc(C(N)CC(C)C)nn3)CC2)nc(N2CCN(C(=O)C(CCC(=O)O)n3cc(C(N)C(C)CC)nn3)CC2)n1 (stereo not drawn)	n	x	x	x	n	x
O=C(Oc1coc(CSc2ncccn2)cc1=O)c1cccs1	n	n	n	n	n	n
SMILES	ugtP null kill	PrP UTR inh	Yp Topo-I inh	BJeLR lethal	RN4220 kill	PfHsp40 rescue
Cc1cc(-n2nnc3ccccc32)nc2ccccc12	n	n	n	n	n	n
O=C(C=Cc1ccco1)N1CCCC(c2ccccc2)C1 (stereo not drawn)	n	x	x	x	n	x
Cc1ccc(/C=C2\SC(=S)N(NS(=O)(=O)c3ccc(C)cc3)C2=O)cc1	n	n	n	n	n	n
CC(=O)Nc1ccc(SC(CCN2CCC(C(C)(C)C)CCC2=O)c2ccccc2)cc1 (stereo not drawn)	n	x	x	x	n	x
CC(C)(C)OC(=O)CC1CC=CCC(CC(=O)NC(CO)Cc2ccccc2)C(=O)NC(Cc2c[nH]c3ccccc23)COC1=O (stereo not drawn)	n	x	x	x	n	x
COc1cc([C@@H]2c3cc4c(cc3[C@@H](NC3CCN(Cc5ccccc5)CC3)[C@H]3COC(=O)[C@H]23)OCO4)cc(OC)c1O	x	x	x	86.2	x	x
CCN(CC)c1ccc2c(-c3ccc(S(=O)(=O)O)cc3S(=O)(=O)[O-])c3ccc(=[N+](CC)CC)cc-3oc2c1	n	n	+	n	n	n
CC(C)CC(=O)N1CCN(Cc2cccc(F)c2)CC1	n	n	n	n	n	n
C=CC1=C(C(=O)O)N2C(=O)C(NC(=O)C(=NOCC(=O)O)c3csc(N)n3)C2SC1 (stereo not drawn)	99	x	x	x	93	x
CCCCC(=O)NNC(=S)NC(=O)c1ccc(C)cc1	n	n	n	n	n	95

Screening results: PubChem BioAssay, several laboratories
